The target of assay [1] is Cytochrome P450 2D6 (Homo sapiens) (UniProt P10635). The experiment in a line: Cytochrome P450 Family 2 Subfamily D Member 6 (CYP2D6) small molecule antagonists: luciferase reporter qHTS assay (AID 1671196). Further: nearly all actives have a fitted effect of over 50% in size. Further: potency means the concentration at half of the fitted maximal effect. On activity change, negative = inhibition: series mostly up to about 120 µM. The method in brief: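 Quantitative HTS of Tox21 chemicals against CYP2D6 using a luminescent proluciferin substrate. After NADPH addition, 1 h room-temperature reaction; luminescence recorded 20 min post detection reagent.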
Background: In a reporter assay the amount or activity of a reporter protein is the signal.

The target in assay [2] is Cytochrome P450 2C19 (Homo sapiens) (UniProt P33261). The experiment in a line: Cytochrome P450 Family 2 Subfamily C Member 19 (CYP2C19) small molecule antagonists: luciferase reporter qHTS assay (AID 1671197). Further: nearly all actives have a fitted effect of over 65% in size. Further: potency means the concentration at half of the fitted maximal effect. On activity change, negative = inhibition: series mostly up to about 120 µM. The method in brief: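 P450-Glo CYP2C19 screening system; proluciferin substrate; DMSO compound stocks; 10 min RT preincubation; NADPH regeneration, 1 h at 37C; luciferin detection reagent, 20 min RT; luminescence as RLU.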

Assay [3] deals with Cytochrome P450 2C9 (Homo sapiens) (UniProt P11712). The experiment in a line: Cytochrome P450 Family 2 Subfamily C Member 9 (CYP2C9) small molecule antagonists: luciferase reporter qHTS assay (AID 1671198). Further: series mostly up to about 120 µM; nearly all actives have a fitted effect of over 50% in size. The method in brief: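 P450-Glo proluciferin substrate with CYP2C9 enzyme; 10 min RT preincubation, then NADPH regeneration 1 h at 37C; luciferin detection reagent 20 min RT, luminescence in relative luminescence units.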

For assay [4], the target named is Cytochrome P450 1A2 (Homo sapiens) (UniProt P05177). The assay can be described thus: Cytochrome P450 Family 1 Subfamily A Member 2 (CYP1A2) small molecule antagonists: luciferase reporter qHTS assay (AID 1671199). Further: nearly all actives have a fitted effect of over 50% in size. Further: potency means the concentration at half of the fitted maximal effect. On activity change, negative = inhibition: series mostly up to about 120 µM. The method in brief:
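Quantitative high-throughput format using the P450-Glo CYP1A2 system. Reaction initiated by NADPH regeneration solution, 1 h at room temperature, then stopped with detection reagent; luminescence measured 20 min later.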

Assay [5] deals with Voltage-gated inwardly rectifying potassium channel KCNH2 (Homo sapiens) (UniProt Q12809). The assay can be described thus: Human Ether-a-go-go-Related Gene (hERG) channel small molecule antagonists: fluorescence cell-based qHTS assay (AID 1671200).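 Further: hERG-expressing U2OS cells given a thallium stimulus after FluxOR II dye loading; series mostly up to about 77 µM; nearly all actives have a fitted effect of over 50% in size.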 The method in brief: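 Measured: Tl+ flux via fluorescence (480/540 nm) in hERG-expressing U2OS cells after 1 h dye loading at room temperature.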
For orientation: hERG is a cardiac potassium channel; its block is linked to QT prolongation.

In assay [6] the target is Cytochrome P450 3A4 (Homo sapiens) (UniProt P08684). The experiment in a line: Cytochrome P450 Family 3 Subfamily A Member 4 (CYP3A4) small molecule antagonists: luciferase reporter qHTS assay (AID 1671201). The method in brief: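 Setup: enzyme-substrate mix, compound pin transfer, 10 min RT. Reaction: NADPH regeneration solution, 1 h RT. Readout: detection reagent stops turnover, luminescence measured after 20 min, expressed in relative luminescence units.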

Here are results for 26 compounds from PubChem BioAssay (Tox21).

Structures are written as SMILES. Records with an inconclusive call do not appear. Values without a mark were called inactive. The source made the active and inactive calls. The call rests on the fitted dose curve; in most records, active means well fitted curve in the direction sought with a large enough effect in the repeat runs; inconclusive means weak or mixed curves; inactive means no such curve, though single readings can be large; an effect the other way counts as inactive or inconclusive.
On the % scale 0 is the no-effect control and ±100 the full control effect.

Chain of Cytochrome P450 2C19 (Homo sapiens) (P33261 whole entry, looked up): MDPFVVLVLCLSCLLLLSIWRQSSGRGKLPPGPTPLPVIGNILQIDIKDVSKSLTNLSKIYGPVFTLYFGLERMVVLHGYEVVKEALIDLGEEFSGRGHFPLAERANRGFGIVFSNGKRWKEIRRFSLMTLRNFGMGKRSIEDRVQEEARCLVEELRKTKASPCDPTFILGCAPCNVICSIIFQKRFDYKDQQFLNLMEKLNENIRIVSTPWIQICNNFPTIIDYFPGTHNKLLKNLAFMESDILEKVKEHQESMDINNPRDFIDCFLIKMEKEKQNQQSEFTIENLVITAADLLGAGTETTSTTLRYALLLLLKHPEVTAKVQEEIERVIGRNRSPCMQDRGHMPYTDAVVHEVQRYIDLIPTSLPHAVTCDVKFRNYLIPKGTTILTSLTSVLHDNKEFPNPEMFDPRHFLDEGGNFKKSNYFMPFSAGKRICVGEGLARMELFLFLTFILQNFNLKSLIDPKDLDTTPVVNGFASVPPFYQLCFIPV
Chain of Cytochrome P450 3A4 (Homo sapiens) (P08684 whole entry, looked up): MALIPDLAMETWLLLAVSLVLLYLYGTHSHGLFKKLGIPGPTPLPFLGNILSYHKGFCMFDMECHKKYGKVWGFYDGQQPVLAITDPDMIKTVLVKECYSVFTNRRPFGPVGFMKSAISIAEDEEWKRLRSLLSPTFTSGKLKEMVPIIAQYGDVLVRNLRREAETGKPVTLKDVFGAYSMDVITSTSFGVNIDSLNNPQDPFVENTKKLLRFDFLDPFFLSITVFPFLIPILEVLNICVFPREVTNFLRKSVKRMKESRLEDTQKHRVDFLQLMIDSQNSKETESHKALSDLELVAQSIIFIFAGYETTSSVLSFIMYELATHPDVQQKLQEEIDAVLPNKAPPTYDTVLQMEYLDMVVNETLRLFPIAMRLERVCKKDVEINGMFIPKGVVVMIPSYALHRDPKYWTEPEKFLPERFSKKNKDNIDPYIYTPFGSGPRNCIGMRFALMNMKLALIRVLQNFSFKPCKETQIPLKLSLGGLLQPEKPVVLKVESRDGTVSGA
Chain of Cytochrome P450 1A2 (Homo sapiens) (P05177 whole entry, looked up): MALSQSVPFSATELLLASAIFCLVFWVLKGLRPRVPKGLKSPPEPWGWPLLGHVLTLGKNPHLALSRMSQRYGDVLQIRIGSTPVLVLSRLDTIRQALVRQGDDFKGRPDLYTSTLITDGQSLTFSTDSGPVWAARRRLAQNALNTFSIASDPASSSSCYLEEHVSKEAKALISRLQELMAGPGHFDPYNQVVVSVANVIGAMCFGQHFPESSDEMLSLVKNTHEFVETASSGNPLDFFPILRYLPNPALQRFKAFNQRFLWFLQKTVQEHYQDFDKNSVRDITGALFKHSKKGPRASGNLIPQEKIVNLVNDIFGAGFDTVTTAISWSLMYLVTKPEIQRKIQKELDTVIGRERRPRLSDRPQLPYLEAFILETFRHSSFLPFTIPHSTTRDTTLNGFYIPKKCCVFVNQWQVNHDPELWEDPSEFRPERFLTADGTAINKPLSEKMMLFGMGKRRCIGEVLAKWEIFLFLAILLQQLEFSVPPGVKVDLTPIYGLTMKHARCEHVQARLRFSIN
Chain of Cytochrome P450 2C9 (Homo sapiens) (P11712 whole entry, looked up): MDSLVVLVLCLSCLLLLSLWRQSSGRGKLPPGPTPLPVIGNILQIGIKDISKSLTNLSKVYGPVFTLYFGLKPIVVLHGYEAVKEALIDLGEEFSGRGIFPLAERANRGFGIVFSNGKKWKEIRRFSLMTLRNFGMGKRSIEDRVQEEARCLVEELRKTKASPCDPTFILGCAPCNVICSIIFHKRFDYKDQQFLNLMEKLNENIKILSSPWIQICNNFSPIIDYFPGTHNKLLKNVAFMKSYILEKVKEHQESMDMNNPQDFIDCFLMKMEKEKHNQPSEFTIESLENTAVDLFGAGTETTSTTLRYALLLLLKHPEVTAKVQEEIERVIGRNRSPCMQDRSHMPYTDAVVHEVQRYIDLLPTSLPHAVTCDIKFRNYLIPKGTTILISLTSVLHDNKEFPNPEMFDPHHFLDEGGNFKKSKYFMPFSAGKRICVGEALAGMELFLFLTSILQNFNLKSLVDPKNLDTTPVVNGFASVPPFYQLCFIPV
Chain of Voltage-gated inwardly rectifying potassium channel KCNH2 (Homo sapiens) (Q12809 whole entry, looked up): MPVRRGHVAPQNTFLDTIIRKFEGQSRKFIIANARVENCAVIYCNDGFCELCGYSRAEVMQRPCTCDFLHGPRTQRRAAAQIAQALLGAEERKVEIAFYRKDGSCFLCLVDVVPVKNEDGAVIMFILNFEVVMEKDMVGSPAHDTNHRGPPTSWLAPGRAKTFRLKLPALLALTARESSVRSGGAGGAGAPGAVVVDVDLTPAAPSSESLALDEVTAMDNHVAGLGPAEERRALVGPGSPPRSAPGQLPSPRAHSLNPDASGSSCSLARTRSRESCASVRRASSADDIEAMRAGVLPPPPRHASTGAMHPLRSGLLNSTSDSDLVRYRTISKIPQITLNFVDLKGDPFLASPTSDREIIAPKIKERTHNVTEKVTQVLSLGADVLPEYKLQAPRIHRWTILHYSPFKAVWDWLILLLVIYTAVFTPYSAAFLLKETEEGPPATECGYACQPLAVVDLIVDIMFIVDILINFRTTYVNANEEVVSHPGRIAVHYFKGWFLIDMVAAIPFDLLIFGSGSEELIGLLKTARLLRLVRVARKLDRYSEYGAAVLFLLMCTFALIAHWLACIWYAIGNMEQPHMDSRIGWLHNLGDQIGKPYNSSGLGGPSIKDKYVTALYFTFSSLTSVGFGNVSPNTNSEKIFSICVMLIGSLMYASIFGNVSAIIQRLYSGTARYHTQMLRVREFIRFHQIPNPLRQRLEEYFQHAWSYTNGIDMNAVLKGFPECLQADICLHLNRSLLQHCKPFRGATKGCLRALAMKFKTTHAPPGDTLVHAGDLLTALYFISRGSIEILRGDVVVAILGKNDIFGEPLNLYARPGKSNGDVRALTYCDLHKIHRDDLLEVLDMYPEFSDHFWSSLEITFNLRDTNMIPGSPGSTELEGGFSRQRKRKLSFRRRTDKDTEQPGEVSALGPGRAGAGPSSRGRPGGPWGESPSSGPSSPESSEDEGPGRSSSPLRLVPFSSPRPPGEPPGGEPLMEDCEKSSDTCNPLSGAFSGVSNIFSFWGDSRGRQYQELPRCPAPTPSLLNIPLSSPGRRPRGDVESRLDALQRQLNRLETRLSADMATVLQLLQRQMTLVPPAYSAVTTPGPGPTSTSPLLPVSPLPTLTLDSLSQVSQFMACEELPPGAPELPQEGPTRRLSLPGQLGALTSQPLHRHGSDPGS
Chain of Cytochrome P450 2D6 (Homo sapiens) (P10635 whole entry, looked up): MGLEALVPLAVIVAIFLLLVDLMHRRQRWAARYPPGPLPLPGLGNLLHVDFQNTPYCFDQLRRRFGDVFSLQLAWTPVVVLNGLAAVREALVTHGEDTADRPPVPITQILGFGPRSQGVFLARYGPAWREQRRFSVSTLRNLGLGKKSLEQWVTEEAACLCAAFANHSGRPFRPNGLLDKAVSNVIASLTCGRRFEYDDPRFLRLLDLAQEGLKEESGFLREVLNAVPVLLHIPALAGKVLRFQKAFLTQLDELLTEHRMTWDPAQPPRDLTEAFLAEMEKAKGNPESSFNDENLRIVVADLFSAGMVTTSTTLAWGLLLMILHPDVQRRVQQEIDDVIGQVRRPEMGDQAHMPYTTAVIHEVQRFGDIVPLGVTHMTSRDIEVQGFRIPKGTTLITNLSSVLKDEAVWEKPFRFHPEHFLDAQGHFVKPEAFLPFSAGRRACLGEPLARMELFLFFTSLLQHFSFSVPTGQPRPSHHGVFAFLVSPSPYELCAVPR

Regarding `COCCCOCCCOC`, the Potency entry in assay [1], in assay [2], in assay [3], in assay [4], in assay [5] and in assay [6] was “inactive” in each case.

As to `O=c1n(CCO)c(=O)n(CCO)c(=O)n1CCO`, the Potency entry in assay [1], in assay [2], in assay [3], in assay [4], in assay [5] and in assay [6] was “inactive” in each case.

`OC[C@]1(O)OC[C@@H](O)[C@H](O)[C@@H]1O`: the Potency result in assay [1], in assay [2], in assay [3], in assay [4], in assay [5] and in assay [6] was “inactive” in each case.

For `C=COCC1CCC(CO)CC1` (stereo not drawn), the Potency result in assay [1], in assay [2], in assay [4], in assay [5] and in assay [6] was “inactive” throughout.

With `NC(=O)c1ccc([N+](=O)[O-])cc1`, the Potency result in assay [1], in assay [5] and in assay [6] was “inactive” each time. Further, the Potency in assay [2] was 79.3 µM (active); in assay [4] it was 39.8 µM (active).

As to `Cc1cc(O)cc2c1O[C@](C)(CCC[C@H](C)CCC[C@H](C)CCCC(C)C)CC2`, the Potency entry in assay [1], in assay [2], in assay [5] and in assay [6] was “inactive” each time.

Turning to `FC(F)OC(Cl)C(F)(F)F` (stereo not drawn), the Potency entry in assay [1], in assay [3], in assay [5] and in assay [6] was “inactive” each time. The Potency in assay [4] was 39.9 µM (active).

Consider `Cc1ccc(=O)n(-c2ccccc2)c1`, for which the Potency result in assay [1], in assay [3], in assay [4], in assay [5] and in assay [6] was “inactive” in each case.

Consider `N#Cc1ccc(C2CCCc3cncn32)cc1` (stereo not drawn), for which the Potency in assay [1] and in assay [2] was 12.7 µM (active) throughout. In addition, the Potency result in assay [4] and in assay [5] was “inactive” in each case.

With `CC(C)CCCC(C)N` (stereo not drawn), the Potency entry in assay [1], in assay [3] and in assay [5] was “inactive” each time. For the same compound, the Potency in assay [4] is 21.9 µM (active).

Regarding `O=C1CCCN1C1CCCCC1`, in assay [1], the Potency was 35.6 µM (active). Also, the Potency result in assay [3], in assay [5] and in assay [6] was “inactive” throughout.

With `CCCCC/C=C\CCC=O`, the Potency entry in assay [1] and in assay [6] was “inactive” throughout. Further, the Potency in assay [2] is 63.3 µM (active).

As to `C[C@](N)(Cc1ccc(O)cc1)C(=O)O`, the activity change, negative = inhibition in assay [1] is -0.539% [at 10.5 µM]; in assay [2], -21.1% [at 10.5 µM]; in assay [4], 0.454% [at 10.5 µM]; in assay [5] it was 1.07% [at 6.97 µM].

With `O=C(O)COc1nn(Cc2ccccc2)c2ccccc12`, the Potency result in assay [1], in assay [2], in assay [4], in assay [5] and in assay [6] was “inactive” in each case.

As to `C=C1CC[C@H]2C[C@@H]1C2(C)C`, the Potency result in assay [1], in assay [2], in assay [4], in assay [5] and in assay [6] was “inactive” in each case.

For the compound `OC(CCN1CCCCC1)(c1ccccc1)C1CC2C=CC1C2` (stereo not drawn), the Potency in assay [1] is 0.776 µM (active). The Potency entry in assay [3] and in assay [4] was “inactive” each time.

In the case of `Nc1ccccc1S(=O)(=O)O`, the Potency entry in assay [1], in assay [2], in assay [4] and in assay [6] was “inactive” each time.

Consider `CCCCNC(=O)NCCCC`, for which the Potency entry in assay [1] and in assay [5] was “inactive” throughout. The values for the Potency in assay [2] and in assay [4] were 39.9 µM (active) and 35.6 µM (active), respectively.

As to `N=C(N)c1ccc(OCCCOc2ccc(C(=N)N)cc2)cc1`, the Potency entry in assay [1], in assay [2], in assay [4], in assay [5] and in assay [6] was “inactive” each time.

Take `CC(=O)Nc1ccc(S(N)(=O)=O)cc1`: the Potency entry in assay [1], in assay [3], in assay [4], in assay [5] and in assay [6] was “inactive” throughout.

Turning to `CCCc1cc(C(N)=S)ccn1`, the Potency result in assay [1], in assay [3], in assay [4], in assay [5] and in assay [6] was “inactive” throughout.

As to `O=C(O)Cc1ccc(CCNS(=O)(=O)c2ccc(Cl)cc2)cc1`, the Potency result in assay [1], in assay [2], in assay [4], in assay [5] and in assay [6] was “inactive” each time.

`COc1ccccc1OCC(O)CN1CCN(CC(=O)Nc2c(C)cccc2C)CC1` (stereo not drawn): the Potency in assay [1] was 13.8 µM (active). Moreover, the Potency entry in assay [2], in assay [4] and in assay [5] was “inactive” each time.

In the case of `C/C=C(\C)C#N`, the Potency entry in assay [1] and in assay [6] was “inactive” throughout. In addition, in assay [2], the Potency was 78.4 µM (active).

Take `Cc1ccc(C#N)cc1`: the Potency entry in assay [1], in assay [4], in assay [5] and in assay [6] was “inactive” in each case. Further, the Potency in assay [2] is 34.4 µM (active).

As to `Nc1ccc(S(=O)(=O)Nc2ccnn2-c2ccccc2)cc1`, the values for the activity change, negative = inhibition in assay [1] and in assay [5] were 0.38% [at 23.6 µM] and 4.06% [at 15.8 µM], respectively. Further, the Potency result in assay [2] and in assay [4] was “inactive” throughout.
